Screening data deposited in PubChem by several laboratories.
GRIN3A LBD mod – modulators (binders) of human NR3A ligand-binding domain; 2.5% of 340,000 active; AID 1259313; Tm shift relative to glycine control, % at 25 µM; NR3A LBD differential scanning fluorimetry, Tm shift; 0% = protein alone, 100% = glycine-bound protein;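 active = melting temperature shift of at least 10% of the positive control shift, at one fixed dose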
CR mimetic SO – lowers age-related superoxide in aged yeast cells; S. cerevisiae aged cells, superoxide DHE fluorescence; active compounds read low; superoxide response (% of plate mean), % at 10 µM; 0.18% of 330,000 active;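 active = superoxide response under a set limit, about three screen SD below normal, cut at about 65% in these data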;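 also: yeast aged for seven days with compound at 30 °C before DHE staining; 100% = average MFI of all compound-treated wells on the plate with controls excluded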
dFosB act – enhances mouse delta FosB homodimer DNA binding. activation, % at 25 µM. 0.99% of 340,000 active. AID 493131. P13346. purified delta FosB, TAMRA-CDK5 oligo fluorescence polarization; percent of positive-control signal above neutral wells;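 active = mean activation above about 17%, with every replicate also reaching it, limit read from the data, passing the limit was not always enough; inconclusive = only one of the two conditions met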
Target sequence (P13346 whole entry, looked up): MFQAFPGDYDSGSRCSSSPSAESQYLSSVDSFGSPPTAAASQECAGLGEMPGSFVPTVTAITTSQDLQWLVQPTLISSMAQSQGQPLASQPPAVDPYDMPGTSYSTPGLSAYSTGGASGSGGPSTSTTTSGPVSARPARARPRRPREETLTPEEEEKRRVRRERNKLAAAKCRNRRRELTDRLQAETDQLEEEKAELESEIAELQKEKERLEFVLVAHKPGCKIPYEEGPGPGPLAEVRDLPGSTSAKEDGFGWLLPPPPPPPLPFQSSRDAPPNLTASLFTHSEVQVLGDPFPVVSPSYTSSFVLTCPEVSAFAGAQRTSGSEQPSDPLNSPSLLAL
UBC13 polyUb – inhibitors of human UBC13 polyubiquitin chain formation. P61088. TR-FRET. inhibition, % at 20 µM. 0.47% of 330,000 active; in the data active = inhibition above about 45%, passing the limit was not always enough; inconclusive = no clear call, values can overlap the other calls
Target sequence (P61088 whole entry, looked up): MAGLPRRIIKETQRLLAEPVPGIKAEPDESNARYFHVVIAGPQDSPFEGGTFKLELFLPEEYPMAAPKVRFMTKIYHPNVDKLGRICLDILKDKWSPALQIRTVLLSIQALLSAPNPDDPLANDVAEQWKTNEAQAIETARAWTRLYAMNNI
NALP1 yeast inh – inhibitors of NALP1 inflammasome in yeast | S. cerevisiae NALP1/ASC/caspase-1 growth, X-gal OD620, 72 h | inhibition, % at 10 µM | 0.61% of 280,000 active; in the data active = inhibition mostly above about 24%, no sharp cut-off; inactive = mostly below about 32%
Casp3 counter – caspase-3 inhibition (UBC13 counter-screen) | Recombinant caspase-3, Caspase-Glo 3/7 luminescence, 60 min | shares compounds with UBC13 polyUb | inhibition, % at 20 µM | 4% of 1,400 active;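 active = mean inhibition across replicates above about 26%, limit read from the data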;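 also: plate controls were DMSO with caspase-3 for no effect and DMSO wells lacking enzyme for full effect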
UBC13 confirm – human UBC13 polyubiquitin inhibition, confirmed. UBC13 polyubiquitination, TR-FRET, biochemical. shares compounds with UBC13 polyUb. 68% of 1,400 active. inhibition, % at 10 µM. AID 488859; in the data active = inhibition above about 45%; inconclusive = no clear call, values can overlap the other calls
* marks the source's active call; other numbers are inactive results; u = inconclusive; x = not tested or not shown. The list is not random: actives were taken first. Their share in the collection is about 4.3%.

SMILES	GRIN3A LBD mod	CR mimetic SO	dFosB act	UBC13 polyUb	NALP1 yeast inh	Casp3 counter	UBC13 confirm
COc1ccc(NC(=O)CSc2nc3ccsc3c(=O)n2CCCCCC(=O)O)cc1	0	109	1	62*	16	0	79*
CCCS(=O)(=O)c1ncc(Cl)c(C(=O)Nc2ccc(S(=O)(=O)Nc3ncccn3)cc2)n1	0	93	1	53*	18	-2	50*
CCC[C@@H](CN1CCC[C@H]1CN1C(N)=NC[C@H]1CC(C)C)N1C[C@@H](Cc2ccccc2)N(CCc2ccc(Cl)c(Cl)c2)C1=N	-6	100	3	82*	x	0	89*
O=C(c1ccc(Cl)cc1)c1ccc(Oc2cc(NN3CCCCC3)c([N+](=O)[O-])cc2[N+](=O)[O-])cc1	-4	101	-15	-26	11	x	x
CC(=O)Nc1ccc(S(=O)(=O)Nc2nc3ccccc3s2)cc1	-8	103	-4	-15	2	x	x
COC(=O)c1c(NC(=O)c2cccc(N3C(=O)CCC3=O)c2)sc2c1CCN(C(C)=O)C2	-1	92	-23	-5	26	x	x
CCOc1cc(N2CCOCC2)c(OCC)cc1NC(C)C(=O)N1CCC(C)CC1 (configuration not stated)	-4	95	-9	1	26	x	x
COc1ccc(CN(C)C(=O)Cc2ccc(OC)c(S(=O)(=O)N3CCOCC3)c2)cc1OC	2	73	-2	101*	x	-3	109*
CC(=O)Nc1ccc(NC(=O)CSc2ncc(C(=O)Nc3ccc(Cl)cc3)c(=O)n2C)cc1	9	107	6	55*	x	97*	30
COc1ccc2nc(SCc3nc(N)nc(Nc4ccccc4)n3)[nH]c2c1	8	107	8	46*	-2	-3	38
COC(=O)C1=C(C)N(Cc2ccccc2)C(=NCc2cc(OC)c(OC)c(OC)c2)N[C@H]1c1ccc(Br)cc1	-1	103	-6	55*	x	-1	48*
COc1ccccc1NS(=O)(=O)c1cc(C)ccc1C	1	102	6	2	22	x	x
Brc1cccc(OCCCN2CCCCCC2)c1	-17	95	-1	2	15	x	x
O=C(C[n+]1cccc(CNC(=O)c2ccc(OC(F)F)cc2)c1)Nc1ccc(SC(F)F)cc1	-3	81	-160	55*	26	1	102*
Cc1cc2nc(NCCCO)n(CC(=O)c3cc(C(C)(C)C)c(O)c(C(C)(C)C)c3)c2cc1C	-6	107	7	70*	x	1	49*
COc1ccccc1C(CNC(=O)CNC(=O)c1ccccc1Cl)N1CCCC1 (configuration not stated)	-2	87	6	51*	x	-3	62*
CC(c1ccccc1)N1C(=O)/C(=C/c2ccncc2)SC1=S (configuration not stated)	7	89	-5	3	7	x	x
Nc1ccc2c(c1)C(=O)Cc1ccccc1S2	-2	95	-15	58*	23	1	32
COc1ccc(Cn2cc(C(=O)c3ccccc3)c(=O)c3cc(OC)ccc32)cc1	-3	106	-2	13	37	x	x
COC(=O)C1=C(C)N(Cc2ccccc2)C(=NCc2cccc(Cl)c2)N[C@H]1c1ccccc1	-5	99	4	70*	x	-1	67*
O/N=C/c1cn(-c2ccccc2)nc1-c1ccc2c(c1)OCCO2	2	107	-10	46*	29	-2	48*
COc1ccc(S(=O)(=O)Nc2ccc(C)cn2)cc1	5	99	1	46*	2	-2	-3
NCCCC[C@@H]1NC(=O)c2cc([N+](=O)[O-])cc(F)c2NCCCC[C@@H](C(N)=O)NC(=O)CNC1=O	1	x	9	85*	24	-4	77*
COc1ccc(OC)c(C(=O)COC(=O)c2[nH]c(C)c(C(C)=O)c2C)c1	4	x	3	17	x	x	x
Cc1cc(N(C)/N=C/c2ccccc2)nc(-c2ccccc2O)n1	-1	109	-6	3	-1	x	x
SMILES	GRIN3A LBD mod	CR mimetic SO	dFosB act	UBC13 polyUb	NALP1 yeast inh	Casp3 counter	UBC13 confirm
NC(=O)c1nsc(C(=O)N(c2ccc(F)cc2)C(C(=O)NCC2CCCO2)c2c[nH]c3ccccc23)c1N (configuration not stated)	1	104	-9	63*	-6	2	64*
Cc1ccc([N+](=O)[O-])cc1S(=O)(=O)Nc1cccc(S(=O)(=O)Nc2ccccc2C(=O)O)c1	6	110	1	12	x	x	x
CCOc1ccc2[nH]c3c(=O)n(CCC4=CCCCC4)cnc3c2c1	0	106	-7	18	-38	x	x
Oc1ccc(NC(=S)N=Nc2c(O)[nH]c3ccccc23)cc1	-9	96	-2	92*	-7	6	103*
CCOC(=O)c1sc(NC(=O)CSC(=S)N2CCN(C)CC2)nc1C	-2	104	-24	0	-14	x	x
CCN(CC)CCOc1ccc(/C(=C(/Cl)c2ccccc2)c2ccccc2)cc1	4	85	1	73*	36	-3	56*
O=C(CCCCCN1C(=O)c2cccc3cccc(c23)C1=O)NCCO	0	104	-4	47*	-2	-4	32
COc1ccc(/C=N/Nc2nonc2N)cc1OC	-8	93	-5	15	-2	x	x
COc1ccccc1-c1sc2cc3c(cc2c1C#Cc1cncn1C)OCO3	-14	114	-4	45*	x	0	38
CN(C)CCCNc1cc(C(C)(C)C)nc2c(-c3ccccc3)cnn12	0	100	-11	66*	6	1	34
O=C(CN1CCN(Cc2cccc(C(F)(F)F)c2)CC1)NCC(=O)Nc1ccc(F)c(F)c1F	0	x	-8	x	x	x	x
CCOc1ccc(C(=O)NCC(=O)OCC(=O)Nc2nnc(-c3ccccc3)o2)cc1	0	88	-9	-1	x	x	x
COC(=O)C1=C(C)N(Cc2ccccc2)C(=NCCc2c[nH]c3ccccc23)N[C@H]1c1cccc(F)c1	-5	96	0	62*	x	1	64*
N#CCCN1CCCc2cc(N=Nc3ccc(C(F)(F)F)cc3)ccc21	-4	112	-5	-129	17	x	x
CC(=O)c1ccc(Sc2ccc(C(C)=O)cc2)cc1	0	111	-2	45*	23	4	32
NC(=O)c1nsc(C(=O)N(c2cccc(F)c2)C(C(=O)NCC2CCCO2)c2c[nH]c3ccccc23)c1N (configuration not stated)	-31	96	1	79*	2	0	87*
O=C(N/N=C/c1ccc(Cl)cc1Cl)c1ccc2nc[nH]c2c1	2	101	1	5	22	x	x
